In the supplement of paper PMC6555819:

These sequences were tested on PPARg:RXRa 90nM:30nM, anti-RXR (NR concentration 90 nM, RXRa partner concentration 30 nM) (assay: PBM binding z-score (relative to random genomic background probes); higher = stronger binding; sequences stand for … in GC…GCGATTGACAGCGTAGAATGAAGG).
How it was run: (§1)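 Antibodies against each partner of ligand-free nuclear receptor dimers (one per run) detected binding on custom Agilent 4×180K protein-binding microarrays after 1 h incubation. The double-stranded probes had 34-nt variable regions carrying direct-repeat seeds, single-nucleotide variants, half-site ablations and random human genomic background sequences. Binding z-scores, from regression-normalized fluorescence, use the random background probes as reference.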

| Sequence | PBM binding z-score |
| --- | --- |
| CCTAGTTGGTCAGCAGGTCACACACCGGATATGA | 1.83 |
| TGAAGGAGGTTAAAGATCAGGGAACGTGGCGTCG | 6.03 |
| GCTAGCAGGCCAATTGGGTCACTCAATGACGGGC | 0.444 |
| TCAGACTGGTGAAGGTAACTCAGGTACGCAGTCG | 1.98 |
| CAGCCTAGGTCACGGCCAGTATAGGAGGAACGTT | 3.12 |
| CTCGAAAGGTCGTGCTCAGGTGAGTAAACCAAAC | 2.6 |
| GCTTGAAGATCAAGGTTAAGAAAGACTAAGCTAA | 0.552 |
| CCTAGCAGGCCGGGGTCACTCAAGCATTTCGCTT | 2.54 |
| CAGCCTAGGTCAGGGCCACTATAGGAGGAACGTT | 0.592 |
| CCGACTGGAGCAAAGGTTACCATACTCAGTACGA | 8.54 |
| TGAATGAGGTTATAAGATCTGGGAACGTTGCAAA | 1.58 |
| GATACAGGGTCAGCTAGAGGCCAGGGTATGGAAA | 2.14 |
| ACACACAGGTGATGAAGGTAACTCAGGCTATCAT | 0.167 |
| AGCTCTAGGTAAAGATAGTTCAGTGAATGCAAAT | -0.0707 |
| CCTACTGGGCCAAAAAGGTCAATGATGCCGATAA | 2.86 |
| GCTCGGACGACAAGGTCAGAGCTTTGTCCGTAGA | -0.125 |
| GGAACGAGGGCAAAGTTGATAGCTTCTGTCGACG | 7.17 |
| ATATGTGGGTTACATCCGGGTCATTCAGGCTATG | 3.36 |
| CGAACTAGGTCATTGACAGGACTGTGAATAGTAA | 5.52 |
| TGAATGAGGTTATAAGATTAGGGAACGTTGCAAA | 1.51 |

| Sequence | PBM binding z-score |
| --- | --- |
| GCTAGTTGCTCAGTAAAAGGTCACACACCGGTCG | 2.88 |
| TTACCAAGGTGAGCTGAGGTCGTTAATCCAACTC | 0.306 |
| ACAGACAGGTGAGTGAAGGTAACTCATCTGGACG | -0.143 |
| GCGACTGGGGCATCAGCAGGTTATCATAACTTAA | 0.369 |
| ACTATTAGTTGACTTAGGGTAACCGATACGACGC | 0.705 |
| TCTCGGAGGACAGGAAGGTCAGAGCTTTCCAGAG | 1.78 |
| CTGCCTAGGTCAGGGCCAGTATAGGAGGAACGTT | 0.272 |
| TGAATGAGGTTATAAAATCAGGGAACGTTGCAAA | 1.09 |
| ACAGACAGGTGATGAAGGTGACTCAGGCTATCAT | 0.274 |
| CGACCAAGGTCATAGGAGGTCAGTGAAGACAGAT | 4.68 |
| GTTACAGGGTCAGCTAGAGGCCAGAGTATGGAAA | 2.63 |
| CCTTACGGGTCACTGACAGGTTATACCATTTGGA | 3.05 |
| ATCTCTAGGTAAAGTTCAGTGAGAGATCGATAGA | 3.46 |
| ATCTCTAGGTAACAAATTCAGTGAAAGAGAGGAC | 0.732 |
| CGTCCAAGGTCAAGGTCAGTGTAAGAGACTCGAA | 4.8 |
| CGTACAAGGTCAGAGAGGTCAGTGAATGCCGAGT | 3.42 |
| ACTTACGGGTAAACGAGGTTATAGCACGCGTATA | 0.238 |
| GCTGCTAGGTCAGGTGGGTCAGCTAACGGGTACG | 0.851 |
| CCTACTGTGCCACGAAAGGTCATTGATTCAGTGA | 3.59 |
| CCTGCTAGGTCAATGGTCAGCAAAAGCAGCTCGC | 4.66 |

What follows are sequences tested on PPARg:RXRa DBDmut IVT, anti-RXR (DBD mutation: RXRa K156A/R161A, NR concentration 270 nM, RXRa partner concentration 90 nM) in the same assay as above.
How it was run: as §1

| Sequence | PBM binding z-score |
| --- | --- |
| CCTAGTTGGTCAGCAGGTCACACACCGGATATGA | 1.7 |
| TGAAGGAGGTTAAAGATCAGGGAACGTGGCGTCG | 1 |
| GCTAGCAGGCCAATTGGGTCACTCAATGACGGGC | 2.36 |
| TCAGACTGGTGAAGGTAACTCAGGTACGCAGTCG | 1.41 |
| CAGCCTAGGTCACGGCCAGTATAGGAGGAACGTT | 3.65 |
| CTCGAAAGGTCGTGCTCAGGTGAGTAAACCAAAC | 0.815 |
| GCTTGAAGATCAAGGTTAAGAAAGACTAAGCTAA | -0.184 |
| CCTAGCAGGCCGGGGTCACTCAAGCATTTCGCTT | 0.19 |
| CAGCCTAGGTCAGGGCCACTATAGGAGGAACGTT | 1.2 |
| CCGACTGGAGCAAAGGTTACCATACTCAGTACGA | 2.35 |
| TGAATGAGGTTATAAGATCTGGGAACGTTGCAAA | 1.24 |
| GATACAGGGTCAGCTAGAGGCCAGGGTATGGAAA | 0.631 |
| ACACACAGGTGATGAAGGTAACTCAGGCTATCAT | 0.704 |
| AGCTCTAGGTAAAGATAGTTCAGTGAATGCAAAT | 2.67 |
| CCTACTGGGCCAAAAAGGTCAATGATGCCGATAA | 3.37 |
| GCTCGGACGACAAGGTCAGAGCTTTGTCCGTAGA | -0.353 |
| GGAACGAGGGCAAAGTTGATAGCTTCTGTCGACG | 4.1 |
| ATATGTGGGTTACATCCGGGTCATTCAGGCTATG | 6.84 |
| CGAACTAGGTCATTGACAGGACTGTGAATAGTAA | 7.96 |
| TGAATGAGGTTATAAGATTAGGGAACGTTGCAAA | 1.08 |

| Sequence | PBM binding z-score |
| --- | --- |
| GCTAGTTGCTCAGTAAAAGGTCACACACCGGTCG | 0.44 |
| TTACCAAGGTGAGCTGAGGTCGTTAATCCAACTC | 1.09 |
| ACAGACAGGTGAGTGAAGGTAACTCATCTGGACG | 0.0887 |
| GCGACTGGGGCATCAGCAGGTTATCATAACTTAA | 3.69 |
| ACTATTAGTTGACTTAGGGTAACCGATACGACGC | 0.838 |
| TCTCGGAGGACAGGAAGGTCAGAGCTTTCCAGAG | 1.52 |
| CTGCCTAGGTCAGGGCCAGTATAGGAGGAACGTT | 1 |
| TGAATGAGGTTATAAAATCAGGGAACGTTGCAAA | 0.257 |
| ACAGACAGGTGATGAAGGTGACTCAGGCTATCAT | 0.111 |
| CGACCAAGGTCATAGGAGGTCAGTGAAGACAGAT | 3.37 |
| GTTACAGGGTCAGCTAGAGGCCAGAGTATGGAAA | 1.9 |
| CCTTACGGGTCACTGACAGGTTATACCATTTGGA | 3.69 |
| ATCTCTAGGTAAAGTTCAGTGAGAGATCGATAGA | 2.11 |
| ATCTCTAGGTAACAAATTCAGTGAAAGAGAGGAC | 2.5 |
| CGTCCAAGGTCAAGGTCAGTGTAAGAGACTCGAA | 3.46 |
| CGTACAAGGTCAGAGAGGTCAGTGAATGCCGAGT | 3.77 |
| ACTTACGGGTAAACGAGGTTATAGCACGCGTATA | 0.828 |
| GCTGCTAGGTCAGGTGGGTCAGCTAACGGGTACG | 2.85 |
| CCTACTGTGCCACGAAAGGTCATTGATTCAGTGA | 5.18 |
| CCTGCTAGGTCAATGGTCAGCAAAAGCAGCTCGC | 4.13 |
